# Laboratory results: the supplement of paper PMC6555819
# Key:
# Assay in all cases: PBM binding z-score (relative to random genomic background probes); higher = stronger binding; sequences stand for … in GC…GCGATTGACAGCGTAGAATGAAGG
# [1] = tested on: PPARg:RXRa IVT, anti-PPARg (NR concentration 270 nM, RXRa partner concentration 90 nM)
# Summary of the method: (§1)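 The probes on custom Agilent 4×180K protein-binding microarrays were double-stranded, with 34-nt variable regions bearing direct-repeat seeds, single-nucleotide variants, half-site ablations and random human genomic background sequences. Incubation lasted 1 h with ligand-free nuclear receptor dimers in PBS pH 7.4, 2% milk, 0.02% Triton X-100, 1 mM DTT, 0.2 mg/mL BSA and 0.4 mg/ml salmon testes DNA. Antibodies against each partner (one per run) detected bound dimers, and fluorescence scans were regression-normalized. Binding z-scores take the random background probes as reference.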
# [2] = tested on: PPARg DBDmut:RXRa IVT, anti-PPARg (DBD mutation: PPARg1 K132A/R137A, NR concentration 270 nM, RXRa partner concentration 90 nM)
# Summary of the method: as §1
# [3] = tested on: PPARg DBDmut IVT, anti-PPARg (DBD mutation: PPARg1 K132A/R137A, NR concentration 270 nM)
# Summary of the method: as §1
# [4] = tested on: PPARg homodimer (NR concentration 180 nM)
# Summary of the method: as §1
# [5] = tested on: PXR:RXRa (NR concentration 270 nM, RXRa partner concentration 90 nM)
# Summary of the method: as §1
# [6] = tested on: PXR homodimer (NR concentration 270 nM)
# Summary of the method: as §1
# [7] = tested on: RARa:RXR (NR concentration 270 nM, RXRa partner concentration 90 nM)
# Summary of the method: as §1
# [8] = tested on: RARa homodimer (NR concentration 270 nM)
# Summary of the method: as §1
# [9] = tested on: RARb:RXRa (NR concentration 270 nM, RXRa partner concentration 90 nM)
# Summary of the method: as §1
# [10] = tested on: RARb homodimer (NR concentration 270 nM)
# Summary of the method: as §1
# [11] = tested on: RARg:RXRa (NR concentration 270 nM, RXRa partner concentration 90 nM)
# Summary of the method: as §1
# [12] = tested on: RARg homodimer (NR concentration 270 nM)
# Summary of the method: as §1
# [13] = tested on: RXRa DBDmut IVT, anti-RXR (DBD mutation: RXRa K156A/R161A, NR concentration 90 nM)
# Summary of the method: as §1
# [14] = tested on: RXRa homodimer (NR concentration 180 nM)
# Summary of the method: as §1
# [15] = tested on: THRa:RXRa (NR concentration 90 nM, RXRa partner concentration 90 nM)
# Summary of the method: as §1
# [16] = tested on: THRa homodimer (NR concentration 90 nM)
# Summary of the method: as §1
# [17] = tested on: VDR homodimer (NR concentration 270 nM)
# Summary of the method: as §1
Sequence,PBM binding z-score [1],PBM binding z-score [2],PBM binding z-score [3],PBM binding z-score [4],PBM binding z-score [5],PBM binding z-score [6],PBM binding z-score [7],PBM binding z-score [8],PBM binding z-score [9],PBM binding z-score [10],PBM binding z-score [11],PBM binding z-score [12],PBM binding z-score [13],PBM binding z-score [14],PBM binding z-score [15],PBM binding z-score [16],PBM binding z-score [17]
TCTTGTAGGTCAATAGAGGTTAAGAAAGTGCGCT,7.76,2.66,2.4,2.69,5.67,0.719,4.2,1.13,4.09,3.81,4.56,5.15,1.88,4.31,4.71,0.329,1.63
CAAACTAGGTCAAGGTCTAAGTCGGTTTGTGCCA,8.57,4.39,3.12,2,1.67,0.201,2.3,0.357,4.24,3.49,3.81,4.71,1.44,2.49,3.15,1.57,1.14
AGAATGAGGTTAAGTTCAGGGAAACAGAATACAT,3.33,1.62,0.811,1.08,3.31,1.91,3.03,0.895,3.17,2.6,3.41,2.98,2.38,3.6,3.34,1.48,3.44
CGTCAAAGATCAAGGTAACGTAACAGAAAGCAGC,0.642,0.647,0.471,0.374,0.00649,-0.253,0.485,0.251,0.252,-0.124,0.224,0.612,-0.147,0.691,1.33,0.524,-0.275
CGAACTAGGTCGAGGACAGTGAATCTCCGCACGC,5,0.082,-0.0951,-0.11,-0.012,-0.207,0.419,-0.18,1.64,1.18,0.749,1.36,0.54,0.381,2.11,1.45,0.0594
CGTCAAAGTTCAACTGAGGTAACGTAAAGCACGC,2.31,0.285,0.242,3.03,5.86,4.5,4.36,1.6,5.41,4.06,6.11,6.84,4.76,5.4,5.27,1.89,4.07
CGAACTAGGTCATTGACAGGACAGTGGATAGTAA,7.98,2.72,1.77,1.39,1.52,0.501,2.02,-0.303,3.53,2.83,4.35,4.34,2.35,2.59,2.76,0.809,1.22
CGTCAAACTTCAACTAAGGTAACGTAAAGCACGC,0.514,0.469,0.79,0.684,0.396,0.0401,0.922,1.05,0.391,0.665,0.289,0.43,0.617,0.424,2.4,1.98,0.47
TCTGCTAGGTCAACGTTGGTCAGCTAATCTGCTA,4.38,-0.219,0.673,0.191,1.56,-0.62,2.22,-1.27,4.03,3.31,3.78,4.83,1.06,2.32,3.21,0.755,-0.37
TGTATGAGGTTAAAGATCAGGGAACGTGGCGTCG,1.99,0.959,0.628,1.78,2.38,0.249,3.55,1.35,2.49,1.35,2.79,1.99,1.22,4.35,2.84,1.01,1.19
CGAACTACGTCATCCAGGACAGTGAATACATTGA,0.155,0.664,1.1,0.384,-0.0551,0.144,0.358,0.377,-0.0115,-0.0588,0.374,0.537,0.498,0.2,1.27,1.03,0.313
ACTTACGGCTCAACGAGGTTATAGCACGCGTATA,0.0544,0.327,0.825,0.463,0.645,0.358,0.812,-0.139,0.165,0.526,0.411,0.49,0.343,0.9,1.33,0.562,0.756
GTTACAGGGTCAAGGCCAGAGTACGCGTATTGAT,4.35,0.698,0.735,2.94,3.92,0.672,4.89,0.693,4.52,4.1,5.65,5.24,2.91,6.16,3.62,1.53,2.86
CCTTACGGGTCACGAGGTTGTAGCACGACGAGCG,4.99,1.56,-0.374,3.19,3.92,-0.0862,5.55,0.412,4.42,3.53,5.67,5.42,2.05,6.5,3.19,0.351,1.99
GCTGCTAGGTCAACTGATGGTCATCTAAAGCTCG,4.36,0.236,0.14,2.42,2.17,-0.491,3.74,0.102,4.32,3.66,5.46,5.43,1.87,3.25,3.09,1.12,0.187
TGAATGAGGTTAAATATCAGGGAACGTGGCGTCG,2.35,0.916,0.956,0.766,1.35,0.413,1.91,0.347,2.17,0.735,2.18,1.43,1.95,2.84,2.38,0.583,1.02
AGTCAAAGTTCAGGACGACGTAACGTAAAGCACG,1.54,0.437,-0.388,1.53,2.18,0.785,1.86,0.264,3.92,2.77,3.78,4.45,2.93,2.66,2.02,0.216,2.05
CCAACTGGGCCAAAAAGGTCATTGATGCCGATAA,3.89,-0.199,-0.68,2.84,4.6,3,4.65,1.31,3.94,4.36,4.71,4.35,0.992,5.08,3.11,0.427,2.62
ATCGAAAGGTCGACCAGGTGAGTATACACCGTTT,2.15,0.944,0.642,1.28,2.8,0.258,3.62,0.621,3.98,2.97,4.38,4.1,1.3,4.37,3.34,0.391,1.22
GCTAGTTGGTCAGTAAAAGGTGACACACCGGTCG,1.63,-1.22,-1.06,0.86,0.431,-0.523,1.07,0.0812,1.83,2.45,1.58,1.17,-0.429,0.87,0.938,-0.422,-0.475
CGTCCAAGGTCAGCGGGTCAGTGAAAGCGACGTG,3.48,-0.302,-0.244,3.27,3.9,1.09,5.13,1.34,5.2,4.69,6.32,6.61,2.67,4.98,3.74,2.34,1.76
CGTCAAAGTCCAAGGTAACGTAACAGAAAGCAGC,0.33,0.185,0.896,0.652,-0.079,0.233,0.165,0.428,1.52,0.655,0.398,1.1,1.15,-0.0038,1.31,0.878,0.231
TCTATTAGTTGATTAGGGCAACCGAAACAGCGGA,1.84,0.572,0.488,1.34,0.609,0.491,1.03,1.33,0.953,0.738,0.66,0.733,1.18,0.678,0.697,0.563,0.736
ACTTACGGGTCTACGAGGTTATAGCACGCGTATA,0.458,0.196,0.723,0.507,1.03,0.544,1.28,0.676,0.688,0.753,0.863,0.586,0.937,1.32,1.83,0.82,1.55
CACACTAGGTCACAGAGGTCAAAGTCCGTGCGTA,8.44,0.528,2.16,4.86,6.73,12,7.59,3.69,5.36,5.86,7.55,8.04,3.26,8.19,4.84,3.29,7.03
AATACAGGGTGACTAGGCCAGAGTAGGTACGAAT,3.48,1.24,0.872,0.246,0.11,0.336,0.341,0.259,0.856,0.729,0.739,0.693,-0.419,0.911,0.915,0.154,0.309
ATCGAAAGGTCCACGAGGTGAGTATACACCGTTT,0.791,0.466,0.248,0.167,0.264,-0.268,0.714,0.24,1.66,1.2,1.13,1.3,0.571,0.952,1.96,0.835,0.691
AGAATGAGGTCAAGATCAGGGAAACAGAATACAT,6.55,2.94,2.9,3.03,4.67,1.43,5.28,1.39,5.21,3.8,6.53,6.24,4.15,6.66,4.29,2.98,3.31
